# Measurements: the supplement of paper PMC3545927
# The list shows a part of the results. No count for the full screen is at hand.
# Biological target: furin, P09958
# Assay: furin cleavage Z-score vs untreated control; higher = more cleavage, active = 3.5 or more, inactive = 1 or less, 8 variable residues between constant flanks
# Procedure, shortened: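 Abundance of DNA freed from bead-bound 8-mer peptide–cDNA fusions by purified furin was measured as sequencing read counts after PCR adapter tagging. Cutting ran 7.5, 15 or 30 min in 0.01 ml of 50 mM HEPES pH 7.5 with CaCl2 and NaCl at 1:10 enzyme:substrate. The cleavage Z-score expresses these log counts against furin-free reactions after lowess adjustment and median absolute deviation scaling.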
# furin, P09958, sequence (P09958 whole entry): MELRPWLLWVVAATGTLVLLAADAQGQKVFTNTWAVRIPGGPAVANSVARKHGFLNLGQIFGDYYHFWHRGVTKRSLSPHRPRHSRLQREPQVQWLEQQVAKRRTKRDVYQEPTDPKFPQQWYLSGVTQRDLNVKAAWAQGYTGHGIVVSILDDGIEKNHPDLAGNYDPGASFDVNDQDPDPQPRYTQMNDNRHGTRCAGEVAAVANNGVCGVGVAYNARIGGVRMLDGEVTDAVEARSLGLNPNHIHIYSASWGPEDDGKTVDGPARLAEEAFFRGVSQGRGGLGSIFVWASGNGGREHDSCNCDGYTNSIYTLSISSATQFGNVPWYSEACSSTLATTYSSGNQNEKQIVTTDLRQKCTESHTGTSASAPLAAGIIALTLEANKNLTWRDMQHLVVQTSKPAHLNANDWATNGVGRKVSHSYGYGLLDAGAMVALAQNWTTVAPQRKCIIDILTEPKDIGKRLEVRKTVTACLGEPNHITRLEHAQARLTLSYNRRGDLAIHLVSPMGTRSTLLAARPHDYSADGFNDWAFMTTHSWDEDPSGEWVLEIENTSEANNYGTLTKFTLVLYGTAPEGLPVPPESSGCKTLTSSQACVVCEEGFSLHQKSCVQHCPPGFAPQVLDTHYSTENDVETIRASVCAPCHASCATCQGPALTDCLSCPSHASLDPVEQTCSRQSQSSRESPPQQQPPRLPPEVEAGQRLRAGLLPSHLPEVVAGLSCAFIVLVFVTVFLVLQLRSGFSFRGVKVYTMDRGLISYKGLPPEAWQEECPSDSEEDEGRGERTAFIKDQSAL
Sequence,furin cleavage Z-score (7.5 min),furin cleavage Z-score (15 min),furin cleavage Z-score (30 min)
CATGTYVYNHAGNASASA [HC633],-0.127 (inactive),-1.41 (inactive),-0.282 (inactive)
CARRARDMSSAGNASASA [FS-1771],2.38,4.53 (active),4.22 (active)
CAADGMVSKGAGNASASA [HC668],0.272 (inactive),0.596 (inactive),-0.245 (inactive)
CAGSQWEKRSAGNASASA [FS-1129],1.1,-0.464 (inactive),-0.295 (inactive)
CATLDRSKRNAGNASASA [FS-1494],10.9 (active),11.2 (active),9.22 (active)
CATLDREKRSAGNASASA [FS-98],9.65 (active),10.6 (active),9.73 (active)
CAFIGREKRSAGNASASA [FS-1323],12 (active),10.8 (active),9.06 (active)
CARQDRSKGTAGNASASA [FS-2225],0.0348 (inactive),-0.0846 (inactive),-0.182 (inactive)
CAMLSPEKRSAGNASASA [FS-178],0.073 (inactive),-0.325 (inactive),0.835 (inactive)
CADQEREKRSAGNASASA [FS-1115],2.32,3.5 (active),5.3 (active)
CADPMLEKRSAGNASASA [FS-1517],-0.771 (inactive),-0.469 (inactive),0.309 (inactive)
CADMMMNWSPAGNASASA [HC321],-1.68 (inactive),-0.337 (inactive),-0.211 (inactive)
CANRLIAFASAGNASASA [HC1119],0.982 (inactive),0.0869 (inactive),0.661 (inactive)
CAPYYKRYISAGNASASA [HC577],-0.596 (inactive),1.03,0.43 (inactive)
CAEVPCHRCSAGNASASA [HC2400],-0.164 (inactive),1.15,0.38 (inactive)
CAARHRPRRLAGNASASA [FS-1307],8.25 (active),10.2 (active),9.03 (active)
CAACIRKRRLAGNASASA [FS-1582],8.2 (active),8.28 (active),8.96 (active)
CAEGHRPRRPAGNASASA [FS-412],-0.592 (inactive),-1.65 (inactive),-2.58 (inactive)
CAGDIRVRRLAGNASASA [FS-423],3.94 (active),5.14 (active),6.57 (active)
CANLSRNRRLAGNASASA [FS-697],2.54,6.24 (active),6.91 (active)
CAAEAAGRRLAGNASASA [HC1252],-0.023 (inactive),-0.0869 (inactive),-1.21 (inactive)
CAKRAAVRRLAGNASASA [FS-1134],-0.242 (inactive),-0.206 (inactive),1.42

Sequence,furin cleavage Z-score (7.5 min),furin cleavage Z-score (15 min),furin cleavage Z-score (30 min)
CAAWYLKGKWAGNASASA [HC548],-0.848 (inactive),-0.178 (inactive),-0.813 (inactive)
CAHSAKSKFGAGNASASA [HC1418],-0.464 (inactive),-0.415 (inactive),-0.702 (inactive)
CAVVCCSMSKAGNASASA [HC2094],-0.242 (inactive),-0.54 (inactive),-1.3 (inactive)
CAHGAGTRTIAGNASASA [HC702],1.09,1.35,-2.29 (inactive)
CAALSRPRRLAGNASASA [FS-749],2.43,5.44 (active),2.14
CAEVPCHRPVAGNASASA [HC2410],0.723 (inactive),-0.406 (inactive),-0.356 (inactive)
CAKPQRPRRPAGNASASA [FS-1133],-0.333 (inactive),0.223 (inactive),1.52
CASSGRSFRSAGNASASA [FS-146],0.572 (inactive),0.748 (inactive),1.78
CARSSRSGSSAGNASASA [FS-3096],-0.25 (inactive),-0.36 (inactive),-1.33 (inactive)
CARESRPRRQAGNASASA [FS-1395],8.96 (active),9.39 (active),6.91 (active)
CASSGRPRRSAGNASASA [FS-507],10.4 (active),9.27 (active),7.66 (active)
CARSSRPRRSAGNASASA [FS-1163],10.4 (active),11 (active),6.76 (active)
CASSGCPERLAGNASASA [HC385],-0.122 (inactive),-0.598 (inactive),0.353 (inactive)
CAVDSRPRRSAGNASASA [FS-887],9.24 (active),9.17 (active),9.61 (active)
CAQAETAGARAGNASASA [HC828],-0.329 (inactive),0.716 (inactive),-1.08 (inactive)
CADTAACGDIAGNASASA [HC655],0.349 (inactive),-0.867 (inactive),1
CAQGWGPISYAGNASASA [HC394],1.47,0.693 (inactive),0.999 (inactive)
CASEPAPSGCAGNASASA [HC1345],-2.17 (inactive),0.166 (inactive),-1.95 (inactive)
CATTPCPGSWAGNASASA [HC80],0.174 (inactive),-1.3 (inactive),-1.39 (inactive)
CAEFTTPCSGAGNASASA [HC1967],-0.433 (inactive),-0.681 (inactive),-0.377 (inactive)
CATTPCSGSHAGNASASA [HC1935],-1.54 (inactive),-0.464 (inactive),-0.211 (inactive)
